# PubChem BioAssay (NCATS)
# Results filed as inconclusive are left out. A call without a number means that no potency is given here. Activity calls are given as the source filed them. Calls follow the shape of the dose curve; as a rule, active = well fitted curve in the direction sought with a large enough effect; inconclusive = small, poorly fitted or top-dose-only effect, or another doubt; inactive = no such curve, though single readings can be large; an effect the other way counts as inactive or inconclusive.
# Legend:
# [1] = qHTS of pediatric cancer cell lines to identify multiple opportunities for drug repurposing: Primary screen for LAN-5 cells (AID 1347100); also: potency is read from the fitted curve at half-maximal effect
# Procedure, shortened: (§1)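 Cells (500-1,000/well) in growth media were settled 5 h at 37 degrees C, then given compounds for 48 h. Viability was read as CellTiter-Glo luminescence. Primary runs used MIPE at 11 points (0.78 nM-46 µM) and NPC at 8 points (0.59 nM-46 µM); follow-ups used 11 points.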
# [2] = qHTS of pediatric cancer cell lines to identify multiple opportunities for drug repurposing: Primary screen for Rh18 cells (AID 1347102); also: nearly all actives have a fitted effect of over 65% in size; also: potency is read from the fitted curve at half-maximal effect
# Procedure, shortened: as §1
# [3] = qHTS of pediatric cancer cell lines to identify multiple opportunities for drug repurposing: Primary screen for MG 63 (6-TG R) cells (AID 1347105); also: nearly all actives have a fitted effect of over 50% in size; also: potency is read from the fitted curve at half-maximal effect
# Procedure, shortened: (§2)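 Following a 5-hour attachment period, cells at 500-1,000/well received compounds and were cultured for 48 hours. CellTiter-Glo was added and luminescence read to estimate viable, metabolically active cells.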
# [4] = qHTS of pediatric cancer cell lines to identify multiple opportunities for drug repurposing: Primary screen for OHS-50 cells (AID 1347103); also: nearly all actives have a fitted effect of over 40% in size; also: potency is read from the fitted curve at half-maximal effect
# Procedure, shortened: (§3)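 Cells (500-1,000/well) rested 5 h, then received compounds for 48 h; metabolically active cells were measured by CellTiter-Glo luminescence. Final concentrations spanned up to 46 µM (MIPE, 11-point) or 0.59 nM-46 µM (NPC, 8-point) in primary screens, 11-point in follow-ups.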
# [5] = qHTS of pediatric cancer cell lines to identify multiple opportunities for drug repurposing: Primary screen for control Hh wild type fibroblast cells (AID 1347106); also: nearly all actives have a fitted effect of over 55% in size; also: potency is read from the fitted curve at half-maximal effect
# Procedure, shortened: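 Viability after 48 h compound treatment at 37C, 500-1,000 cells/well, read as ATP luminescence with CellTiter-Glo. Primary screens used 11-point (MIPE, 0.78 nM-46 µM) or 8-point (NPC, 0.59 nM-46 µM) final concentrations; follow-up screens used 11-point dilutions.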
# [6] = qHTS of pediatric cancer cell lines to identify multiple opportunities for drug repurposing: Primary screen for Rh41 cells (AID 1347108); also: nearly all actives have a fitted effect of over 70% in size; also: potency is read from the fitted curve at half-maximal effect
# Procedure, shortened: as §2
# [7] = qHTS of pediatric cancer cell lines to identify multiple opportunities for drug repurposing: Primary screen for RD cells (AID 1347104); also: nearly all actives have a fitted effect of over 55% in size; also: potency is read from the fitted curve at half-maximal effect
# Procedure, shortened: as §2
# [8] = qHTS of pediatric cancer cell lines to identify multiple opportunities for drug repurposing: Primary screen for Rh30 cells (AID 1347107); also: series mostly up to about 46 µM; nearly all actives have a fitted effect of over 75% in size
# Procedure, shortened: as §1
# [9] = qHTS of pediatric cancer cell lines to identify multiple opportunities for drug repurposing: Primary screen for BT-12 cells (AID 1347101); also: nearly all actives have a fitted effect of over 25% in size; also: potency is read from the fitted curve at half-maximal effect
# Procedure, shortened: as §3
compound,measurement,setting,value
CN(C)S(=O)(=O)c1ccc2c(c1)C(=Cc1cc3c([nH]1)CCCC3)C(=O)N2,Potency,[1],2.35 µM (active)
same,Potency,[2],inactive
same,Potency,[3],inactive
C=CC[N+]1([C@H]2C[C@H]3[C@@H]4CC[C@H]5C[C@H](O)[C@@H](N6CCOCC6)C[C@]5(C)[C@@H]4CC[C@]3(C)[C@H]2OC(C)=O)CCCC1,Potency,[1],inactive
same,Potency,[2],inactive
same,Potency,[4],inactive
same,Potency,[5],inactive
CO[C@H]1O[C@@H]2O[C@@]3(C)CC[C@@H]4[C@@H](C)CC[C@@H]([C@H]1C)[C@@]24OO3,Potency,[1],20.9 µM (active)
same,Potency,[3],inactive
same,Potency,[5],inactive
same,Potency,[6],inactive
COc1cc(F)c(C(C)C)cc1-c1ccc(C(F)(F)F)cc1CN1C(=O)O[C@H](c2cc(C(F)(F)F)cc(C(F)(F)F)c2)[C@@H]1C,Potency,[1],18.7 µM (active)
same,Potency,[2],inactive
same,Potency,[7],inactive
same,Potency,[3],inactive
same,Potency,[5],inactive
same,Potency,[8],inactive
same,Potency,[6],inactive
COc1ccc2c(c1)c(C1=C(c3c[nH]c4ccccc34)C(=O)NC1=O)cn2CCCN(C)C,Potency,[1],16.6 µM (active)
same,Potency,[3],inactive
same,Potency,[5],inactive
CNC(=O)[C@H](Cc1ccccc1)NC(=O)[C@H](CC(C)C)[C@H](CSc1cccs1)C(=O)NO,Potency,[1],inactive
same,Potency,[2],inactive
same,Potency,[5],inactive
C[C@@H](N)c1ccc(C(=O)Nc2ccnc3[nH]ccc23)cc1,Potency,[1],16.6 µM (active)
same,Potency,[3],inactive
same,Potency,[5],inactive
same,Potency,[8],inactive
CCCCn1c(=O)n(Cc2ccccc2F)c(=O)c2[nH]c(Cc3ccc(NC(C)=O)cc3)nc21,Potency,[1],inactive
same,Potency,[2],inactive
same,Potency,[3],18.7 µM (active)
same,Potency,[5],inactive
COC(=O)N1CCN(Cc2cccc(NC(=O)Nc3ccc(C)nc3)c2F)CC1,Potency,[1],inactive
same,Potency,[2],inactive
same,Potency,[7],inactive
same,Potency,[5],inactive
CNc1nc(-c2ccc3c(N)n[nH]c3c2)cc(N2C[C@@H](C(=O)NC3CCCCC3)CC[C@@H]2C)n1,Potency,[1],26.4 µM (active)
same,Potency,[4],0.273 µM (active)
same,Potency,[7],20.9 µM (active)
same,Potency,[3],3.72 µM (active)
same,Potency,[5],inactive
same,Potency,[8],inactive
COc1ccc2c(c1)CC[C@H]1[C@@H]2CC[C@]2(C)[C@@H](NCCCCCCN3C(=O)C=CC3=O)CC[C@H]12,Potency,[1],inactive
same,Potency,[2],inactive
same,Potency,[7],inactive
same,Potency,[3],inactive
same,Potency,[5],inactive
COC(=O)Nc1ccc(-c2nc(N3CCOCC3)c3cnn(C4CCN(C(=O)OC)CC4)c3n2)cc1,Potency,[9],0.611 µM (active)
same,Potency,[2],6.62 µM (active)
same,Potency,[4],0.432 µM (active)
same,Potency,[7],1.66 µM (active)
same,Potency,[3],0.469 µM (active)
same,Potency,[5],0.0209 µM (active)
same,Potency,[8],inactive
same,Potency,[6],1.32 µM (active)
COc1c(C)c2c(c(O)c1CC=C(C)CCC(=O)O)C(=O)OC2,Potency,[1],3.32 µM (active)
same,Potency,[2],inactive
same,Potency,[5],inactive
same,Potency,[8],inactive
same,Potency,[6],inactive
CN(C)N=Nc1nc[nH]c1C(N)=O,Potency,[2],inactive
same,Potency,[7],inactive
same,Potency,[3],inactive
same,Potency,[5],inactive
same,Potency,[6],inactive
N=C1SC(=Cc2ccc(-c3ccc4c(c3)C(=O)NC4=O)o2)C(=O)N1c1ccc(Br)cc1,Potency,[9],inactive
same,Potency,[2],inactive
same,Potency,[7],inactive
same,Potency,[3],inactive
same,Potency,[5],inactive
same,Potency,[8],inactive
C[C@@H]1CCO[C@H]2Cn3cc(C(=O)NCc4ccc(F)cc4F)c(=O)c(O)c3C(=O)N12,Potency,[7],inactive
same,Potency,[3],inactive
same,Potency,[5],inactive
C=CCc1cccc(C=NNC(=O)CN2CCN(Cc3ccccc3)CC2)c1O,Potency,[9],24.3 µM (active)
same,Potency,[4],7.69 µM (active)
same,Potency,[7],16.6 µM (active)
same,Potency,[3],18.7 µM (active)
same,Potency,[5],inactive
same,Potency,[6],18.7 µM (active)
CCOC(=O)c1c(CSc2ccccc2)n(C)c2cc(Br)c(O)c(CN(C)C)c12,Potency,[4],27.3 µM (active)
same,Potency,[5],inactive
CNC(=O)c1cc(COc2nnc(Nc3ccc(Cl)cc3)c3ccoc23)ccn1,Potency,[4],21.7 µM (active)
same,Potency,[3],23.5 µM (active)
same,Potency,[5],inactive
Clc1ccc(C2(c3ccc(-c4cn[nH]c4)cc3)CCNCC2)cc1,Potency,[9],inactive
same,Potency,[7],26.4 µM (active)
same,Potency,[3],5.9 µM (active)
same,Potency,[5],inactive
OC1CCC(Nc2ncc3nc(Nc4c(F)cc(F)cc4F)n([C@@H]4CCOC4)c3n2)CC1 (some centres not stated),Potency,[9],inactive
same,Potency,[2],inactive
same,Potency,[3],inactive
same,Potency,[5],inactive
same,Potency,[6],inactive
Cc1ccc2c(c1)C(=O)[C@]1(O)CCN(c3ccccc3)C1=N2,Potency,[5],inactive
same,Potency,[8],inactive
CCNC(=O)CCCC=CC[C@@H]1[C@H](C=CC(O)CCc2ccccc2)[C@@H](O)C[C@@H]1O (some centres not stated),Potency,[2],inactive
same,Potency,[4],inactive
same,Potency,[7],inactive
same,Potency,[3],inactive
same,Potency,[5],inactive
same,Potency,[8],inactive
